Experimental data as given in PubChem BioAssay AID1159580 (chemical genetic matrix, 2015).
Out of some 5,500 compounds screened, about 2,000 (36%) were called active. Inconclusive results (about 18%) are left out. The list shows a part of the results. Unmarked numbers belong to inactive results. Rule as the data show it: active = normalized growth mostly below about 0.91 (no sharp cut-off); inconclusive = no clear call, values can overlap the other calls; inactive = mostly above about 0.92.

Experiment: chemical genetic growth profiling, strain panel (AID 1159580);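 also: tested at 20 µM; growth read once vehicle control cultures reached saturation at 30 °C; 1 = growth at the plate median or of vehicle wells; lower values mean less growth of the strain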
Conditions: growth OD

Q: Which normalized growth (S. cerevisiae deletion strains, locus YJR043C, strain POL32, hits give low values) does the source give for O=C(O[C@@H]1Cc2c(O)cc(O)cc2O[C@@H]1c1ccc(O)c(O)c1)c1cc(O)c(O)c(O)c1 here?
A: 0.792 (active)

Q: What about the normalized growth (S. cerevisiae deletion strains, locus YJR066W, strain TOR1, hits give low values) of the same compound?
A: 0.93

Q: And the normalized growth (S. cerevisiae deletion strains, locus YKL009W, strain mrt4, hits give low values)?
A: 1.02

Q: And the normalized growth (S. cerevisiae deletion strains, locus YKL068W, hits give low values)?
A: 1.01

Q: What about the normalized growth (S. cerevisiae deletion strains, locus YKL085W, strain MDH1 (second series), hits give low values) of the same compound?
A: 0.997

Q: And the normalized growth (S. cerevisiae deletion strains, locus YKL085W, strain MDH1, hits give low values)?
A: 0.997

Q: What about the normalized growth (S. cerevisiae deletion strains, locus YKL160W, strain elf1, hits give low values) of the same compound?
A: 0.97

Q: And the normalized growth (S. cerevisiae deletion strains, locus YKR001C, strain vps1, hits give low values)?
A: 1.04

Q: And the normalized growth (S. cerevisiae deletion strains, locus YKR026C, strain gcn3, hits give low values)?
A: 1.03

Q: What about the normalized growth (S. cerevisiae deletion strains, locus YKR091W, strain srl3, hits give low values) of the same compound?
A: 1.02

Q: What about the normalized growth (S. cerevisiae deletion strains, locus YLL001W, strain dnm1, hits give low values) of the same compound?
A: 0.982

Q: What about the normalized growth (S. cerevisiae deletion strains, locus YLL026W, hits give low values) of the same compound?
A: 1.03

Q: What about the normalized growth (S. cerevisiae deletion strains, locus YLL041C, strain sdh2, hits give low values) of the same compound?
A: 1.02

Q: What about the normalized growth (S. cerevisiae deletion strains, locus YLR027C, strain aat2, hits give low values) of the same compound?
A: 0.993

Q: And the normalized growth (S. cerevisiae deletion strains, locus YLR039C, strain RIC1, hits give low values)?
A: 0.715

Q: And the normalized growth (S. cerevisiae deletion strains, locus YLR058C, strain SHM2, hits give low values)?
A: 0.883 (active)

Q: What about the normalized growth (S. cerevisiae deletion strains, locus YLR102C, strain apc9, hits give low values) of the same compound?
A: 1.01

Q: What about the normalized growth (S. cerevisiae deletion strains, locus YLR113W, strain HOG1, hits give low values) of the same compound?
A: 1.01

Q: And the normalized growth (S. cerevisiae deletion strains, locus YLR221C, strain rsa3, hits give low values)?
A: 1.01

Q: And the normalized growth (S. cerevisiae deletion strains, locus YLR258W, strain gsy2, hits give low values)?
A: 0.952

Q: What about the normalized growth (S. cerevisiae deletion strains, locus YLR262C, strain YPT6 (second series), hits give low values) of the same compound?
A: 0.909

Q: What about the normalized growth (S. cerevisiae deletion strains, locus YLR268W, strain sec22, hits give low values) of the same compound?
A: 0.94

Q: And the normalized growth (S. cerevisiae deletion strains, locus YLR320W, strain mms22, hits give low values)?
A: 1.02

Q: And the normalized growth (S. cerevisiae deletion strains, locus YLR342W, strain FKS1 (second series), hits give low values)?
A: 0.628 (active)

Q: And the normalized growth (S. cerevisiae deletion strains, locus YLR342W, strain FKS1, hits give low values)?
A: 0.831 (active)

Q: What about the normalized growth (S. cerevisiae deletion strains, locus YLR357W, strain rsc2, hits give low values) of the same compound?
A: 0.865

Q: And the normalized growth (S. cerevisiae deletion strains, locus YLR370C, strain arc18, hits give low values)?
A: 0.935

Q: And the normalized growth (S. cerevisiae deletion strains, locus YLR371W, strain rom2, hits give low values)?
A: 0.916

Q: And the normalized growth (S. cerevisiae deletion strains, locus YLR384C, strain iki3, hits give low values)?
A: 1.03

Q: And the normalized growth (S. cerevisiae deletion strains, locus YLR418C, strain cdc73, hits give low values)?
A: 0.963

Q: And the normalized growth (S. cerevisiae deletion strains, locus YML016C, strain PPZ1, hits give low values)?
A: 0.841 (active)

Q: What about the normalized growth (S. cerevisiae deletion strains, locus YML032C, strain rad52, hits give low values) of the same compound?
A: 1.02

Q: What about the normalized growth (S. cerevisiae deletion strains, locus YML120C, strain ndi1, hits give low values) of the same compound?
A: 1

Q: What about the normalized growth (S. cerevisiae deletion strains, locus YML124C, strain tub3, hits give low values) of the same compound?
A: 1.03

Q: And the normalized growth (S. cerevisiae deletion strains, locus YMR058W, strain fet3, hits give low values)?
A: 0.564 (active)

Q: What about the normalized growth (S. cerevisiae deletion strains, locus YMR078C, strain ctf18, hits give low values) of the same compound?
A: 1.02

Q: What about the normalized growth (S. cerevisiae deletion strains, locus YMR125W, strain sto1, hits give low values) of the same compound?
A: 1.12 [resistant] (active)

Q: And the normalized growth (S. cerevisiae deletion strains, locus YMR129W, hits give low values)?
A: 1.03

Q: And the normalized growth (S. cerevisiae deletion strains, locus YMR205C, strain PFK2, hits give low values)?
A: 1.03

Q: And the normalized growth (S. cerevisiae deletion strains, locus YMR223W, strain ubp8, hits give low values)?
A: 0.985

Q: What about the normalized growth (S. cerevisiae deletion strains, locus YMR231W, strain pep5, hits give low values) of the same compound?
A: 0.972

Q: And the normalized growth (S. cerevisiae deletion strains, locus YMR263W, strain SAP30, hits give low values)?
A: 0.997

Q: What about the normalized growth (S. cerevisiae deletion strains, locus YMR307W, strain GAS1, hits give low values) of the same compound?
A: 0.606

Q: And the normalized growth (S. cerevisiae deletion strains, locus YNL067W, strain RPL9B, hits give low values)?
A: 0.961

Q: What about the normalized growth (S. cerevisiae deletion strains, locus YNL071W, strain lat1, hits give low values) of the same compound?
A: 1.02

Q: What about the normalized growth (S. cerevisiae deletion strains, locus YNL183C, strain NPR1, hits give low values) of the same compound?
A: 0.938

Q: And the normalized growth (S. cerevisiae deletion strains, locus YNL209W, strain ssb2, hits give low values)?
A: 0.597 (active)

Q: What about the normalized growth (S. cerevisiae deletion strains, locus YNL233W, strain BNI4, hits give low values) of the same compound?
A: 0.932

Q: What about the normalized growth (S. cerevisiae deletion strains, locus YNL248C, strain rpa49, hits give low values) of the same compound?
A: 0.973

Q: What about the normalized growth (S. cerevisiae deletion strains, locus YNL250W, strain rad50, hits give low values) of the same compound?
A: 1.04

Q: And the normalized growth (S. cerevisiae deletion strains, locus YNL271C, strain bni1, hits give low values)?
A: 1.02

Q: And the normalized growth (S. cerevisiae deletion strains, locus YNL298W, strain CLA4, hits give low values)?
A: 1.01

Q: And the normalized growth (S. cerevisiae deletion strains, locus YNL307C, strain MCK1, hits give low values)?
A: 1.01

Q: What about the normalized growth (S. cerevisiae deletion strains, locus YNL322C, strain KRE1 (second series), hits give low values) of the same compound?
A: 1.06

Q: What about the normalized growth (S. cerevisiae deletion strains, locus YNR049C, strain mso1, hits give low values) of the same compound?
A: 1.04

Q: What about the normalized growth (S. cerevisiae deletion strains, locus YNR052C, strain pop2, hits give low values) of the same compound?
A: 0.989

Q: What about the normalized growth (S. cerevisiae deletion strains, locus YOL006C, strain TOP1, hits give low values) of the same compound?
A: 0.507 (active)

Q: What about the normalized growth (S. cerevisiae deletion strains, locus YOL012C, strain htz1) of the same compound?
A: 0.447

Q: And the normalized growth (S. cerevisiae deletion strains, locus YOL147C, strain pex11, hits give low values)?
A: 1.02

Q: And the normalized growth (S. cerevisiae deletion strains, locus YOR001W, strain rrp6, hits give low values)?
A: 1.01

Q: And the normalized growth (S. cerevisiae deletion strains, locus YOR061W, strain CKA2, hits give low values)?
A: 0.925

Q: And the normalized growth (S. cerevisiae deletion strains, locus YOR069W, strain VPS5, hits give low values)?
A: 0.97

Q: And the normalized growth (S. cerevisiae deletion strains, locus YOR070C, strain gyp1, hits give low values)?
A: 0.97

Q: What about the normalized growth (S. cerevisiae deletion strains, locus YOR080W, strain dia2, hits give low values) of the same compound?
A: 0.983

Q: And the normalized growth (S. cerevisiae deletion strains, locus YOR083W, strain WHI5, hits give low values)?
A: 0.961

Q: What about the normalized growth (S. cerevisiae deletion strains, locus YOR106W, strain vam3, hits give low values) of the same compound?
A: 0.622 (active)

Q: What about the normalized growth (S. cerevisiae deletion strains, locus YOR136W, strain idh2, hits give low values) of the same compound?
A: 1.01

Q: What about the normalized growth (S. cerevisiae deletion strains, locus YOR144C, strain elg1, hits give low values) of the same compound?
A: 1.02

Q: And the normalized growth (S. cerevisiae deletion strains, locus YOR184W, strain ser1, hits give low values)?
A: 0.969

Q: And the normalized growth (S. cerevisiae deletion strains, locus YOR231W, strain MKK1, hits give low values)?
A: 0.992

Q: And the normalized growth (S. cerevisiae deletion strains, locus YOR265W, strain rbl2, hits give low values)?
A: 0.988

Q: What about the normalized growth (S. cerevisiae deletion strains, locus YOR270C, strain vph1, hits give low values) of the same compound?
A: 0.923

Q: And the normalized growth (S. cerevisiae deletion strains, locus YOR290C, strain snf2, hits give low values)?
A: 0.97

Q: What about the normalized growth (S. cerevisiae deletion strains, locus YOR316C, strain cot1, hits give low values) of the same compound?
A: 1.03

Q: And the normalized growth (S. cerevisiae deletion strains, locus YPL051W, strain arl3, hits give low values)?
A: 0.776 (active)

Q: And the normalized growth (S. cerevisiae deletion strains, locus YPL055C, strain LGE1, hits give low values)?
A: 0.761

Q: What about the normalized growth (S. cerevisiae deletion strains, locus YPL078C, strain atp4, hits give low values) of the same compound?
A: 0.986

Q: And the normalized growth (S. cerevisiae deletion strains, locus YPL106C, strain sse1, hits give low values)?
A: 0.896

Q: What about the normalized growth (S. cerevisiae deletion strains, locus YPL240C, strain hsp82, hits give low values) of the same compound?
A: 1.01

Q: What about the normalized growth (S. cerevisiae deletion strains, locus YPL241C, strain CIN2, hits give low values) of the same compound?
A: 0.973

Q: And the normalized growth (S. cerevisiae deletion strains, locus YPL256C, strain CLN2, hits give low values)?
A: 1.01

Q: And the normalized growth (S. cerevisiae deletion strains, locus YPR119W, strain clb2, hits give low values)?
A: 1.04

Q: And the normalized growth (S. cerevisiae deletion strains, locus YPR141C, strain kar3, hits give low values)?
A: 1

Q: And the normalized growth (S. cerevisiae deletion strains, locus YPR163C, strain tif3, hits give low values)?
A: 1.03

Q: And the normalized growth (S. cerevisiae deletion strains, locus YPR167C, strain met16, hits give low values)?
A: 1.03

Q: What about the normalized growth (S. cerevisiae deletion strains, strain wtn01, hits give low values) of the same compound?
A: 0.963

Q: What about the normalized growth (S. cerevisiae strains, strain wild type, hits give low values) of the same compound?
A: 0.702 (active)
